LANA DNA inh: inhibitors of KSHV LANA C-terminal domain DNA binding; MBP-C-LANA/FAM-LBS DNA binding, fluorescence polarization; inhibition, % at 9 µM; hit rate 0.078% among 340,000;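 active = highest replicate inhibition at or above 60% at 9 µM, even if other replicates fall short; inactive = all replicates below 60% inhibition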;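 also: 0% = neutral control wells and 100% = 4 µM acridine orange control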
LANA-H2B inh: blocks KSHV LANA binding to histone H2A/H2B. Q9QR71. cell-free LANA-H2A/H2B peptide, fluorescence polarization. inhibition, % (no concentration beside the values). hit rate 0.6% among 320,000. AID 2629; in the data active = inhibition mostly above about 10%, no sharp cut-off; inactive = mostly below about 6.7%
RTF Ca sens act: cardiac RTF calcium sensitization; P19429+P45379; IANBD-labeled TnC RTF fluorescence at EC20 calcium; 0% EC20 calcium, 100% full calcium; activation, % at 7.2 µM; hit rate 0.24% among 340,000; AID 493008;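 active = activation above the mean over all tested compounds plus 3 SD, cut at about 30% in these data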;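 also: rise in fluorescence read as greater calcium sensitivity of cardiac thin filaments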
Keap1 Nrf2 FP: disrupts human Keap1 binding to Nrf2 peptide; hit rate 0.15% among 340,000; inhibition, % at 9.4 µM; Keap1 Kelch-Nrf2 peptide fluorescence polarization, 1536-well; in the data active = inhibition above about 12%;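 also: human Keap1 Kelch domain with fluorescein labeled Nrf2 9mer peptide probe; 0% = neutral control wells and 100% = peptide positive control; higher means more block of Keap1 binding to Nrf2 peptide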
Target sequence (Q14145 whole entry, looked up, the tested form may be a part): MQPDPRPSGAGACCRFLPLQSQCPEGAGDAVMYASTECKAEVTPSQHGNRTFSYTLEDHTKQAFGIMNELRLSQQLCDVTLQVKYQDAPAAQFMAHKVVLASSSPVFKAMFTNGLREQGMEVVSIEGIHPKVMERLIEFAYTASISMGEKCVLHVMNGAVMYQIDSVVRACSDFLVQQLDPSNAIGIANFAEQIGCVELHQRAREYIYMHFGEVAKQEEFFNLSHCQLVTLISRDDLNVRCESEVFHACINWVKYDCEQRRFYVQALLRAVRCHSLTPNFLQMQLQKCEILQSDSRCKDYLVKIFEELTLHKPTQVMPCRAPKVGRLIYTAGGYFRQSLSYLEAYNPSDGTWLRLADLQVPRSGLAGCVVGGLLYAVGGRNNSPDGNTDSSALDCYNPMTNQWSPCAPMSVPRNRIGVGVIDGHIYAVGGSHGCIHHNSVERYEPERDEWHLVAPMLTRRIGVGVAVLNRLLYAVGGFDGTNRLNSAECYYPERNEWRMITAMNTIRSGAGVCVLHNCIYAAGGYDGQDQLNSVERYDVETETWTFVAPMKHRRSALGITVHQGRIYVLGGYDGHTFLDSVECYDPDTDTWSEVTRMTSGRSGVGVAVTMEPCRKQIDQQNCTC
RTF Ca sens inh: cardiac RTF calcium desensitization. IANBD-labeled cardiac RTF, Ca2+ fluorescence. hit rate 0.12% among 340,000. AID 493244. inhibition, % at 7.15 µM;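 active = inhibition above the mean inhibition of all tested compounds plus 3 SD, cut at about 17% in these data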;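 also: assay run at fixed EC70 calcium of 1.6 mM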
RTF Ca inh conf: confirmation of inhibitors of cardiac thin filament calcium sensitivity; shares compounds with RTF Ca sens inh; reconstituted cardiac thin filaments, calcium sensitivity fluorescence; inhibition, % at 7.15 µM; hit rate 8% among 360; in the data active = inhibition above about 18%
* marks the source's active call; other numbers are inactive results. Hits are enriched below; roughly 0.99% of the tested compounds scored in any of these assays.

How did Cn1c2c(c(=O)n(C)c1=O)C(C(F)(F)F)(C(F)(F)F)N=C(c1ccccc1Cl)N2 do in these assays?
LANA DNA inh: 0; LANA-H2B inh: 4; RTF Ca sens act: 9; Keap1 Nrf2 FP: 0; RTF Ca sens inh: -14

How did CC(C)CCNC(=O)c1ccc2c(c1)ncn2C1CCCC1 do in these assays?
LANA DNA inh: 0; LANA-H2B inh: -1; RTF Ca sens act: 0; Keap1 Nrf2 FP: -8; RTF Ca sens inh: 11

How did COC(=O)c1ccccc1NS(=O)(=O)c1c(C)noc1C do in these assays?
LANA DNA inh: 1; LANA-H2B inh: 3; RTF Ca sens act: -1; Keap1 Nrf2 FP: -1; RTF Ca sens inh: -1

What do the screens show for `Cc1cc(C)cc(-n2ccnc2SCC(=O)c2c(N)n(C3CC3)c(=O)[nH]c2=O)c1`?
LANA DNA inh: -3; LANA-H2B inh: -3; RTF Ca sens act: -1; Keap1 Nrf2 FP: -6; RTF Ca sens inh: -6

What do the screens show for `CCC(=O)N1CCN(c2ccc(NC(=O)c3ccc(N4CCCC4)c([N+](=O)[O-])c3)cc2)CC1`?
LANA DNA inh: 1; LANA-H2B inh: 3; RTF Ca sens act: -4; Keap1 Nrf2 FP: -3; RTF Ca sens inh: -22

Results for Cc1cc(C)n2c(SCC(=O)Nc3cc(C)on3)nnc2n1 ?
LANA DNA inh: 3; LANA-H2B inh: 6; RTF Ca sens act: -4; Keap1 Nrf2 FP: 0; RTF Ca sens inh: 18*; RTF Ca inh conf: -5

Results for O=c1oc2cc(O)c(Cl)cc2c2ccccc12 ?
LANA DNA inh: 0; LANA-H2B inh: 3; RTF Ca sens act: 5; Keap1 Nrf2 FP: -1; RTF Ca sens inh: -5

What do the screens show for `O=C(O)/C=C/C(O)c1ccc(Cl)cc1` (stereo unspecified)?
LANA DNA inh: 0; LANA-H2B inh: 7; RTF Ca sens act: -3; Keap1 Nrf2 FP: -2; RTF Ca sens inh: 18*; RTF Ca inh conf: -5

Results for Cc1nc2c(-c3ccc(F)cc3)cnn2c(N)c1-c1ccccc1 ?
LANA DNA inh: 4; LANA-H2B inh: -3; RTF Ca sens act: -11; Keap1 Nrf2 FP: -4; RTF Ca sens inh: 20*; RTF Ca inh conf: 3

Results for CCCCNC(=O)CSc1nc2ccc(N3CCOCC3)cc2c(=O)n1Cc1ccc(OC)cc1 ?
LANA DNA inh: -2; RTF Ca sens act: 1; Keap1 Nrf2 FP: -6; RTF Ca sens inh: 19*; RTF Ca inh conf: -1

What do the screens show for `COc1ccccc1OCC(O)COC(N)=O` (stereo unspecified)?
LANA DNA inh: 3; LANA-H2B inh: -2; RTF Ca sens act: -1; Keap1 Nrf2 FP: -5; RTF Ca sens inh: 18*; RTF Ca inh conf: 2

How did O=C(O)c1c(C(=O)O)c(-c2ccc(F)cc2)n2c1CCC2 do in these assays?
LANA DNA inh: 0; LANA-H2B inh: 5; RTF Ca sens act: -5; Keap1 Nrf2 FP: 3; RTF Ca sens inh: 2

What do the screens show for `CC1CCCCN1C(=O)c1cc(Cl)ccc1[N+](=O)[O-]` (stereo unspecified)?
LANA DNA inh: 2; LANA-H2B inh: 2; RTF Ca sens act: -2; Keap1 Nrf2 FP: 3; RTF Ca sens inh: 20*; RTF Ca inh conf: -2

What do the screens show for `CCCc1nc(SCc2ccc(Cl)cc2Cl)n[nH]1`?
LANA DNA inh: -1; LANA-H2B inh: -3; RTF Ca sens act: -3; Keap1 Nrf2 FP: -2; RTF Ca sens inh: -6

Results for Cc1ccc2cc(C(c3nnnn3C3CCCC3)N(Cc3ccccc3)Cc3ccco3)c(=O)[nH]c2c1 (stereo unspecified) ?
LANA DNA inh: 0; LANA-H2B inh: 0; RTF Ca sens act: 1; Keap1 Nrf2 FP: 0; RTF Ca sens inh: 0

Results for C[C@H]1CN=C(Nc2ccccc2)N1CCCC1CCCC1 ?
LANA DNA inh: 2; LANA-H2B inh: 9; RTF Ca sens act: 1; Keap1 Nrf2 FP: -4; RTF Ca sens inh: 19*; RTF Ca inh conf: -2

Results for CCOC(=O)N/N=C/c1ccc(N(CC)CC)cc1O ?
LANA DNA inh: 1; LANA-H2B inh: 3; RTF Ca sens act: -1; Keap1 Nrf2 FP: 0; RTF Ca sens inh: 6

What do the screens show for `COc1ccc(CNC(=O)C23CC4CC(CC(Br)(C4)C2)C3)cc1`?
LANA DNA inh: 2; LANA-H2B inh: -1; RTF Ca sens act: -1; Keap1 Nrf2 FP: -4; RTF Ca sens inh: -4

Results for COc1ccccc1N(CC(=O)N/N=C/c1c(O)ccc2ccccc12)S(C)(=O)=O ?
LANA DNA inh: 1; LANA-H2B inh: -2; RTF Ca sens act: -6; Keap1 Nrf2 FP: 1; RTF Ca sens inh: 26*; RTF Ca inh conf: 11

How did O=C(NC(=S)Nn1cnnc1)c1cccc(Br)c1 do in these assays?
LANA DNA inh: 0; LANA-H2B inh: -5; RTF Ca sens act: -3; Keap1 Nrf2 FP: 2; RTF Ca sens inh: 19*; RTF Ca inh conf: -4

What do the screens show for `COc1ccc(Cl)cc1NC(=O)Cn1c(NCCO)nc2ccccc21`?
LANA DNA inh: -1; LANA-H2B inh: 0; RTF Ca sens act: -5; Keap1 Nrf2 FP: -4; RTF Ca sens inh: -4

What do the screens show for `O=C(CSc1nc2ccccc2n1CCc1ccccc1)c1ccc(O)c(O)c1`?
LANA DNA inh: 14; RTF Ca sens act: -17; Keap1 Nrf2 FP: -4; RTF Ca sens inh: 18*; RTF Ca inh conf: 10

Results for O=C(O)C1Nc2c(cccc2C(F)(F)F)C2C=CCC12 (stereo unspecified) ?
LANA-H2B inh: 3

Results for O=c1c(O)cccc2cc(O)c(O)c(O)c12 ?
LANA DNA inh: 82*; LANA-H2B inh: 1; RTF Ca sens act: -40; Keap1 Nrf2 FP: -5; RTF Ca sens inh: 87*; RTF Ca inh conf: 51*

What do the screens show for `CCc1cc(C(=O)N=Nc2c(O)[nH]c3ccc([N+](=O)[O-])cc23)c2ccccc2n1`?
LANA DNA inh: 0; LANA-H2B inh: 0; RTF Ca sens act: -4; Keap1 Nrf2 FP: 0; RTF Ca sens inh: 17*; RTF Ca inh conf: -7

What do the screens show for `O=S(=O)(c1ccc(Cl)c2ccccc12)N1CCCC1`?
LANA DNA inh: 1; LANA-H2B inh: 0; RTF Ca sens act: 11; Keap1 Nrf2 FP: -3; RTF Ca sens inh: -3

What do the screens show for `C=CCN1C(=O)c2ccc(C(=O)OCC(=O)N3CCN(c4ccccc4)CC3)cc2C1=O`?
LANA DNA inh: 0; LANA-H2B inh: 8; RTF Ca sens act: 4; Keap1 Nrf2 FP: 6; RTF Ca sens inh: 21*; RTF Ca inh conf: -3

What do the screens show for `O=C1[C@@H]2C3C=CC(O3)[C@@H]2C(=O)N1c1ccccc1`?
LANA-H2B inh: 0

Results for Cn1c(=O)c2c(SCC(=O)N3CCOCC3)nc(C3CCCCC3)nc2n(C)c1=O ?
LANA-H2B inh: -4

Assay outcomes: PubChem, several laboratories
